Bioassay records as filed in PubChem.
Pol kappa inh-1 – qHTS for Inhibitors of Polymerase Kappa; purified Pol kappa, fluorescent DNA synthesis assay, 10 min; DNA polymerase kappa (Homo sapiens), Q9UBT6; AID 588579, 2011; hit rate 0.53% among 400,000; Potency, µM (series often up to 107 µM), without a hit: top-dose activity, negative = inhibition, most hits filed as inhibitors; note: % is set by controls: 0 for no effect and ±100 for the full control effect
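First, compounds were pin-transferred onto 10 nM Pol kappa. After 15 min at room temperature, substrate was added to 50 nM final. Fluorescence was then measured kinetically at 0 and 10 min.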
WRN helicase inh-1 – qHTS for Inhibitors of WRN Helicase; Bifunctional 3'-5' exonuclease/ATP-dependent helicase WRN (Homo sapiens), Q14191; WRN helicase unwinding, fluorescent forked duplex, kinetic; Potency, µM (doses to about 114 µM), for inactives: top-dose activity change, negative = inhibition, actives largely listed as inhibitors; hit rate 0.46% among 360,000; AID 651768, 2012; note: % is set by controls: 0 for no effect and ±100 for the full control effect; nearly all actives have a fitted effect of over 55% in size
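Kinetic fluorescence helicase assay: unwinding of a quenched forked DNA duplex (100 nM final) with 2 mM ATP final raises red fluorescence (525/598 nm). Compounds sat 15 min at room temperature with 20 nM WRN beforehand.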
Pol iota inh – qHTS for Inhibitors of Polymerase Iota; Pol iota fluorescent replication assay, 10 min; Potency, µM (titrated, usually from 115 µM), inactives show at the highest dose activity, negative = inhibition, usual class: inhibitors; hit rate 1% among 390,000; AID 588590, 2011
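Fluorescent replication assay read twice, at 0 min and 10 min after adding 50 nM (final) substrate. Enzyme (10 nM) and compounds were first incubated 15 min at room temperature; enzyme-free buffer wells were negative controls.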
Pol eta inh-1 – qHTS for Inhibitors of Polymerase Eta; DNA polymerase eta (Homo sapiens), Q9Y253; recombinant Pol eta, fluorescent DNA replication assay; Potency, µM (doses to about 114 µM), without a hit: at the highest dose activity change, negative = inhibition, actives largely listed as inhibitors; hit rate 1.2% among 390,000; AID 588591, 2011; note: % is set by controls: 0 for no effect and ±100 for the full control effect
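Pol eta (10 nM) was preincubated with compounds for 15 min at room temperature, after which fluorescent replication substrate (50 nM final) was added to start the reaction. Fluorescence was read kinetically at 0 and 10 min.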
Pol beta inh – qHTS Assay for Inhibitors of DNA Polymerase Beta; P06746; Pol beta primer extension/strand displacement, fluorescence kinetic; Potency, µM (top dose mostly 114 µM), inactives show top-dose activity change, negative = inhibition, hits mostly inhibitors; hit rate 1.3% among 340,000; note: % is set by controls: 0 for no effect and ±100 for the full control effect
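Homogeneous kinetic assay of primer extension and strand displacement by 10 nM Pol beta, preincubated 15 min at room temperature with compound before 50 nM substrate (final) was added. Read at 0 and 10 min; four-parameter Hill fit.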
FEN1 inh-1 – qHTS Assay for the Inhibitors of Human Flap endonuclease 1 (FEN1); hit rate 0.35% among 390,000; Recombinant FEN1 flap cleavage, fluorescence, 15 min; Potency, µM (doses to about 114 µM), for the others: top-dose activity change, negative = inhibition, actives largely listed as inhibitors; note: % is set by controls: 0 for no effect and ±100 for the full control effect; nearly all actives have a fitted effect of over 65% in size
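FEN1 at 10 nM preincubated with compounds 15 min at room temperature, then flap DNA substrate added at 50 nM final. Signal read at 0 and 15 min; concentration-response fitted with four-parameter Hill equation.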
POLI cherry-pick – qHTS for Inhibitors of Polymerase Iota: Confirmatory Assay for Cherry-picked Compounds; shares compounds with Pol kappa inh-1; Pol iota primer extension, TAMRA/BHQ fluorescence; Potency, µM, actives largely listed as inhibitors; hit rate 77% among 1,500
Pol kappa inh-2 – qHTS for Inhibitors of Polymerase Kappa: Confirmatory Assay for Cherry-picked Compounds; shares compounds with Pol eta inh-1; purified Pol-kappa, fluorescent strand-displacement substrate; Potency, µM, most hits filed as inhibitors; hit rate 76% among 920; AID 720501, 2013
Pol eta inh-2 – qHTS for Inhibitors of Polymerase Eta: Confirmatory Assay for Cherry-picked Compounds; Pol eta primer extension, TAMRA/BHQ fluorescence, 10 min; AID 720502, 2013; shares compounds with Pol eta inh-1; hit rate 64% among 2,600; Potency, µM, actives largely listed as inhibitors
FEN1 inh-2 – qHTS Assay for the Inhibitors of FEN1: Confirmatory Assay for Cherry-picked Compounds; hit rate 79% among 880; FEN1 flap cleavage, TAMRA/BHQ2 fluorogenic DNA substrate; shares compounds with FEN1 inh-1; AID 720498, 2013; Potency, µM, actives largely listed as inhibitors; note: nearly all actives have a fitted effect of over 60% in size
WRN helicase inh-2 – qHTS for Inhibitors of WRN Helicase: Confirmatory Assay for Cherry-picked Compounds | shares compounds with WRN helicase inh-1 | WRN helicase DNA unwinding, fluorescence kinetic | AID 720497, 2013 | Potency, µM (series often up to 57.1 µM), for inactives: at the top dose activity, negative = inhibition, usual class: inhibitors | hit rate 63% among 610; note: nearly all actives have a fitted effect of over 65% in size
TO displacement – qHTS for Inhibitors of WRN Helicase: Thiazole Orange DNA Binding Counterscreen; shares compounds with WRN helicase inh-1; thiazole orange DNA binding displacement, fluorescence; Potency, µM (doses to about 57.1 µM), for inactives: at the highest dose activity change, negative = inhibition, actives largely listed as inhibitors; hit rate 10% among 610;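 note: drop in dye fluorescence marks compound binding to DNA; % is set by controls: 0 for no effect and ±100 for the full control effect; nearly all actives have a fitted effect of over 60% in size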
BLM counter – qHTS for Inhibitors of WRN Helicase: BLM Helicase Counterscreen for WRN Inhibitors; shares compounds with WRN helicase inh-1; Recombinant BLM helicase DNA unwinding, red fluorescence; Potency, µM (doses to about 57.1 µM), for the others: top-dose activity change, negative = inhibition, actives largely listed as inhibitors; hit rate 60% among 610; AID 720503, 2013; note: nearly all actives have a fitted effect of over 60% in size
Numbers without * were called inactive; ? = inconclusive; · = no result given; [ ] = dose if it differs, or a comment. This is a sample that favours compounds with a hit; in the whole collection about 2.4% have one here. Calls come from the whole dose curve; as a rule, active = well fitted curve in the direction sought with a large enough effect; inconclusive = small, poorly fitted or top-dose-only effect, or another doubt; inactive = no such curve, though single readings can be large; an effect the other way counts as inactive or inconclusive. Potency is the fitted concentration of half-maximal effect.

SMILES | Pol kappa inh-1 | WRN helicase inh-1 | Pol iota inh | Pol eta inh-1 | Pol beta inh | FEN1 inh-1 | POLI cherry-pick | Pol eta inh-2 | WRN helicase inh-2 | TO displacement | BLM counter | others
N/C(=N\OC(=O)c1ccc2ccccc2c1)c1ccncc1 | 12.1% | 6.3% | -24.6% | -5.2% | -0.8% | -0.4% | · | · | · | · | ·
CCCCN(CC)C(=O)Cn1nc(C)c2c(C)n(-c3ccccc3)nc2c1=O | 12.9% | · | 37.0% | -15.6% | 1.6% | 17.1% | · | · | · | · | ·
N#Cc1cccc(-c2nccc(-n3ccnc3)n2)c1 | 7.1%[60.1 µM] | · | · | · | · | · | · | · | · | · | ·
CCc1ccc(C(=O)c2cn(CC(=O)Nc3cccc(OC)c3)c3ccc(OC)cc3c2=O)cc1 | 89.1µM* | · | 12.6µM* | 39.8µM* | 8.91µM* | 39.8µM* | 8.44* | ? | 19.2µM* | -6.0% | 4.29µM* | FEN1 inh-2=67.5*
C=CCSC1=N/C(=C\C=C\c2ccco2)C(=O)S1 | 14.1µM* | 31.6µM* | 4.47µM* | 3.55µM* | 2.51µM* | 50.1µM* | 21.2* | 21.3* | 19.2µM* | 24.1µM* | 5.41µM* | Pol kappa inh-2=9.47*
COc1ccc(OC)c2c(C)ccnc12 | 5.7% | · | -10.3% | · | · | -7.2% | · | · | · | · | ·
Nc1nc2c(s1)CCc1c-2cnn1-c1ccccc1 | -4.2% | -24.8% | 14.1µM* | 79.4µM* | ? | 17.8µM* | 23.8* | 67.5* | 30.4µM* | -15.7% | 30.4µM*
Cc1ccc(NC(=O)CN(C)C(=O)c2cccc(-n3cccc3)c2)cc1 | 17.8µM* | 35.5µM* | 8.91µM* | 2.51µM* | · | ? | 15* | 16.9* | 7.64µM* | -15.3% | 2.15µM*
N#CNC(=O)c1ccc(-n2cccc2/C=C2\NC(=O)N(CC(=O)Nc3ccc(Cl)cc3)C2=O)cc1 | · | · | · | · | · | · | 6.7* | ? | 4.29µM* | ? | 0.961µM* | Pol kappa inh-2=4.74*;FEN1 inh-2=23.9*
